# Compound activity as filed in PubChem BioAssay.
# Sampled rows, rich in hits. Any-hit rate of the full collection: about 12%.
# BAZ2B inh: inhibitors of human BAZ2B bromodomain | 360,000 tested, 4.4% active | Q9UIF8 | AID 504333 | Potency, µM (top dose mostly 114 µM), usual class: inhibitors | AlphaScreen BAZ2B-H3K14Ac peptide displacement; also: nearly all actives have a fitted effect of over 60% in size
#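 BAZ2B (50 nM) with biotin-H3(5-23)K14Ac peptide (50 nM) in PBS pH 7.4, 0.01% Tween-20, preformed 30 min, then compound 30 min at room temperature; top concentration 110uM. AlphaScreen streptavidin donor/nickel chelate acceptor beads (10 ug/mL final), 20 min dark, signal read.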
# PLK1 PBD inh: inhibitors of human PLK1 polo-box domain binding; P53350; Plk1 PBD binding of FITC phosphopeptide, fluorescence polarization; Potency, µM, actives largely listed as inhibitors; 360,000 tested, 2.8% active; AID 720504; also: series mostly up to about 57 µM; nearly all actives have a fitted effect of over 65% in size
# G9a block: blocks human histone lysine methyltransferase G9a. Q96KQ7. G9a H3K9 monomethylation, AlphaScreen, 2 h. Potency, µM (series often up to 102 µM), hits mostly inhibitors. 350,000 tested, 8.8% active. AID 504332; also: nearly all actives have a fitted effect of over 75% in size
#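 Readings reflect AlphaScreen signal from monomethyl-H3K9 antibody detection. HMT at 20 nM; substrate b-H3K9 500 nM; cofactor SAM 20 uM; 2 h RT reaction; compounds tested as titrations in qHTS with 15 min preincubation.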
# HP1b chromo inh: HP1-beta chromodomain-methylated histone interaction inhibition; Potency, µM (highest dose often 114 µM), actives largely listed as inhibitors; P83916; AlphaScreen HP1-beta / biotin-H3K9me3 peptide binding; 390,000 tested, 0.56% active; also: nearly all actives have a fitted effect of over 70% in size
#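 Compound inhibition of the preformed complex between 50 nM HP1-beta and 50 nM biotinylated H3K9me3 peptide was read by AlphaScreen. Buffer was PBS pH 7.4 with 0.01% Tween-20. Incubations ran 30 min at room temperature, with 10 ug/mL donor/acceptor beads.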
# Sfp inh: inhibitors of Bacillus subtilis Sfp phosphopantetheinyl transferase; Biochemical Sfp PPTase activity, qHTS; Potency, µM, most hits filed as inhibitors; 310,000 tested, 3.5% active; AID 1490;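 also: the enzyme is Sfp with the accession as filed and its product quenches rhodamine fluorescence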
#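 Reaction rates are the 30-min fluorescence difference (ex 525, em 598 nm) in wells containing 15 nM Sfp, 5 uM rhodamine-CoA and 12.5 uM BHQ-2-YbbR at pH 7.6 with 10 mM MgCl2.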
# JMJD2A Tudor: JMJD2A Tudor domain (human) inhibition | O75164 | AlphaScreen JMJD2A-Tudor / H3K4me3 peptide binding | Potency, µM (doses to about 114 µM), hits mostly inhibitors | 390,000 tested, 4.4% active | AID 504339; also: nearly all actives have a fitted effect of over 50% in size
# Target sequence (O75164 whole entry, looked up, the tested form may be a part): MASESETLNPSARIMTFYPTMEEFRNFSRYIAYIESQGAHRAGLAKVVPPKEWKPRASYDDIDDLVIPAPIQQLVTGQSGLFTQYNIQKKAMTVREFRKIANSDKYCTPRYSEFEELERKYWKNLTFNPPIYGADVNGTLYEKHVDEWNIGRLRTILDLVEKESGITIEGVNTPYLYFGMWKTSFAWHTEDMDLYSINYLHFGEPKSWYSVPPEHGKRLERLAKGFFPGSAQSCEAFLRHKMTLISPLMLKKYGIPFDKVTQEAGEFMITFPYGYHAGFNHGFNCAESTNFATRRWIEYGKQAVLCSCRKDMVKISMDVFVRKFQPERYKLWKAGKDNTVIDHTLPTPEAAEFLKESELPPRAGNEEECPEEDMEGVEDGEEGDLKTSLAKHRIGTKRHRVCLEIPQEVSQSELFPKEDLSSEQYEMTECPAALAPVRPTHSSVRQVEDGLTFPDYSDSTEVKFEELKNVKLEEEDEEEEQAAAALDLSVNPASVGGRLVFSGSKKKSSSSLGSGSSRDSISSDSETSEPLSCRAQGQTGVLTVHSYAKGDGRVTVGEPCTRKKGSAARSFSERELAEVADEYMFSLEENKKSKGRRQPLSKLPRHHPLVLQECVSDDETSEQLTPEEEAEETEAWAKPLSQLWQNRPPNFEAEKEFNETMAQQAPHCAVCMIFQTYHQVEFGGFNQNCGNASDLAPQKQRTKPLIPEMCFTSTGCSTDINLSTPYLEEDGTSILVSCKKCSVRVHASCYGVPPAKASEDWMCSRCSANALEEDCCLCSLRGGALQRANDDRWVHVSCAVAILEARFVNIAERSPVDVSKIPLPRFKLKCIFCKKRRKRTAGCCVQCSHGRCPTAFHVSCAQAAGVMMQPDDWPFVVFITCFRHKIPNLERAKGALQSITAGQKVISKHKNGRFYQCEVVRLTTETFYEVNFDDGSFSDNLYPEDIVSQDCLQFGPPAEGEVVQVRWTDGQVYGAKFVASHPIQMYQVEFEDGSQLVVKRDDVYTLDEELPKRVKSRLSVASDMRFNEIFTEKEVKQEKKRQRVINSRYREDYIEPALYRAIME
# Hits are given with their value; n = inactive; u = inconclusive; x = no result shown; [ ] = another dose, or the depositor's remark. Calls follow the shape of the dose curve; as a rule, active = well fitted curve in the direction sought with a large enough effect; inconclusive = small, poorly fitted or top-dose-only effect, or another doubt; inactive = no such curve, though single readings can be large; an effect the other way counts as inactive or inconclusive.
SMILES,BAZ2B inh,PLK1 PBD inh,G9a block,HP1b chromo inh,Sfp inh,JMJD2A Tudor
COc1ccccc1CNC(=O)C(Cc1ccccc1)NS(=O)(=O)c1ccc2c(c1)CCN2C(C)=O (centres undefined),x,x,n,n,x,n
Clc1ccccc1C1Nc2cccc3cccc(c23)N1,71µM,n,x,u,n,u
COC(=O)c1ccccc1NC(=O)c1ccc(F)cc1F,x,x,x,x,x,n
O=C(Nc1cc(Cl)ccc1-n1cncn1)c1cc(F)cc(F)c1,n,n,50.1µM,n,x,n
COc1ccc2c(c1)C(=O)[C@@H](OC(=O)Nc1ccc(C)c(Br)c1)[C@H](c1ccc(OC)c(Br)c1)O2,x,x,x,x,n,x
O=[N+]([O-])c1cccc2c(S(=O)(=O)N3CCCCC3)cccc12,71µM,n,56µM,u,n,u
Cc1cnc2c(C(=O)O)cnn2c1,u,n,56µM,u,n,u
CC1CC(=O)N(C)c2ccc([N+](=O)[O-])cc2N1 (centres undefined),n,n,n,n,n,n
Cc1cc(N2CCCCC2)nc2ccc(NC(=O)/C=C/c3ccc(OCCC(C)C)cc3)cc12,n,x,n,n,x,n
CCn1c(=O)cc(OCC(=O)NCc2ccco2)c2ccccc21,u,n,u,n,n,u
COC(=O)NC(c1cccs1)C(C(C)=O)C(=O)OC (centres undefined),x,x,x,x,n,x
COc1ccc(C2C3=C(CC(C)(C)CC3=O)Oc3ncn(Cc4ccco4)c(=N)c32)cc1 (centres undefined),50.1µM,n,u,n,n,u
Cc1nc([N+](=O)[O-])c(SCC(O)CCl)n1Cc1ccc(Cl)cc1 (centres undefined),n,n,28µM,n,n,n[11.4 µM]
COc1ccc(/C=c2/sc3nc(-c4ccccc4)c(-c4ccccc4)n3c2=O)cc1,u,n,14.1µM,u,n,n
Cc1ccc(S(=O)(=O)N(Cc2ccccc2)c2ccccc2C(=O)Nc2ccccc2C(=O)NCc2ccco2)cc1,n,n,n,n,n,n
CCc1ccc(NC(=O)Cn2c(=O)n(-c3ccc(OC)cc3)c(=O)c3ccc(C(=O)NCc4ccc(C)cc4)cc32)cc1,x,x,n,n,x,n
CCc1nn2c(=O)cc(N3C(C)CNCC3C)nc2s1 (centres undefined),x,x,x,x,x,n
COc1ccc(N2CCN(c3nc4c(C)cccn4c(=O)c3/C=C(\C#N)C(N)=O)CC2)cc1,35µM,n,32µM,n,n,u
CC(=O)c1c(C)nc(-c2ccc3c(c2)OCO3)n1O,n,n,56µM,n,n,n
CCOC(=O)CNC(=O)N1CCCN(S(=O)(=O)c2ccc3c(ccn3CC)c2)CC1,n,x,n,n,x,n
CCCn1cnc2c(N)c(C)c(C)cc21,n,n,1.8µM,n,n,n
COc1ccccc1CNC(=O)C1CCCN(c2nnc(-n3c(C)ccc3C)s2)C1 (centres undefined),n,x,n,n,x,n
CSc1nnc(C)c(/C=C/Nc2ccc(F)cc2F)n1,u,n,u,n,n,n
C/C(CCC(=O)OC[C@@H]1O[C@H](C#Cc2ccccc2)C=C[C@@H]1Oc1ccc(C)cc1)=N/OC[C@@H](O)COCc1ccco1,x,x,x,x,n,x
COc1ccc(CCNCC(=O)Nc2ccc(OC(F)(F)F)cc2)cc1OC,u,n,32µM,u,n,20µM
SMILES,BAZ2B inh,PLK1 PBD inh,G9a block,HP1b chromo inh,Sfp inh,JMJD2A Tudor
COc1cccc(C(=O)C[n+]2ccccc2/C=N/O)c1,n,n,50.1µM,n,n,n
C#CCOCCOCCOCCNc1nc(N2CCN(C(=O)[C@H](CCCCN)n3cc([C@@H](N)CO)nn3)CC2)nc(N2CCN(C(=O)[C@H](Cc3ccc(O)cc3)n3cc([C@@H](N)CC(C)C)nn3)CC2)n1,32µM,n,u,n,n,56µM
CCC(CC)c1nnc(NC(=O)c2cc(C(=O)OC)cc([N+](=O)[O-])c2)s1,n,9.5µM,8.9µM,n,45µM,n
CCOC(=O)c1ccc(N2C(=O)CC(Sc3nc(C)cc(C)n3)C2=O)cc1 (centres undefined),n,n,n,n,n,n
COc1ccc(/C=C/c2cc(OC)c(OC)cc2CC[N+](C)(C)C)cc1,x,x,x,x,n,x
COc1ccc(OC)c(-n2c(-c3cccc(C)c3)n[nH]c2=S)c1,u,u,1.12µM,n,79.4µM,u
O=C(O)c1ccccc1-c1ccccc1C(=O)Nc1cccc(-c2nc3ccccc3o2)c1,n,67µM,n,n,n,n
CCOC(=O)c1cc(C#N)c(SCc2cccc3ccccc23)nc1C,n,n,n,n,n,n
CC(=O)Nc1cc(-c2ccccc2)cn2c(-c3ccc(F)c(Cl)c3)cnc12,x,n,x,x,x,x
COc1ccc2c(C)cc(SCC(=O)Nc3cc(C(N)=O)cc(C(N)=O)c3)nc2c1,u,n,n,n,45µM,n
CCCCC[C@@H](C)N1C[C@H](COCc2ccccc2)Oc2cc(N3CC[C@H](N(C)C)C3)ccc2S1(=O)=O,x,n,x,x,x,x
Fc1ccc(C2=Nc3cccc4cccc(c34)N2)cc1,n,u,u,n,n,n
Cc1ccccc1NS(=O)(=O)c1cc(C(=O)NCc2ccncc2)ccc1Cl,n,n,45µM,n,n,n
CCc1nn(CC(=O)N2CCN(c3cccc(C(F)(F)F)c3)CC2)c(=O)c2cccn12,71µM,x,n,n,x,u
CCOc1cc(/C=C2\NC(=S)N(C)C2=O)ccc1OCc1ccc(C(=O)O)cc1,70.8µM,u,u,n,n,u
COc1cc(CNCc2ccccn2)ccc1OCC(=O)NC1CCCCC1,56µM,n,u,n,u,u
Cc1ccnc(SCC(=O)N2CCN(C(c3ccccc3)c3ccccc3)CC2)n1,n,n,45µM,n,n,n
COc1ccc(/C=C/C(=O)Nc2ccc(C(N)=O)cc2)cc1OC,n,n,n,n,n,n
CCc1cc(-c2n[nH]c(C)c2-c2ccccc2Cl)c(O)cc1OC,u,n,40µM,n,n,u
CCCCn1c(NC(=O)c2ccccc2Cl)c(C#N)c2nc3ccccc3nc21,n,26.7µM,n,n,n,n
COc1ccc(C2Nc3ccccc3C(=O)N2Cc2cccc3ccccc23)cc1COc1ccc(NC(C)=O)cc1 (centres undefined),x,x,x,x,x,79µM
CN(CC1COc2ccccc2O1)C(=O)c1cccc(S(=O)(=O)N2CCCC2)c1 (centres undefined),n,n,1µM,n,x,n
CCCCC(=O)OCC(=O)Nc1ccc(SC(F)F)cc1,n,n,n,n,n,n
Cc1cc(C)cc(C(=O)NC(CC(N)=O)c2ccc(N3CCCCCC3)c([N+](=O)[O-])c2)c1 (centres undefined),u,n,x,n,n,u
